# Activity calls are given as the source filed them.
# Legend:
# [1] = test system: Plasmodium falciparum Sir2 (PF13_0152, Sir2A); test: pfSir2 binders on small-molecule microarrays, primary screen, biochemical, small-molecule microarray, 635 nm fluorescence (AID 1098); details: small-molecule microarray binding, fluorescence 635 nm; higher = more signal;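 further: score merges spot fluorescence intensity with its signal-to-noise ratio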
# [2] = small-molecule microarray binders of probe aDKK1, primary screen, biochemical, biotinylated probe, 635/667 nm fluorescence (AID 1099); details: higher = more signal;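 further: score merges 667nm spot fluorescence with signal to noise across triplicate slides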
# [3] = small-molecule microarray binders of probe aCHRDL2, primary screen, biochemical, biotinylated probe, 635/667 nm fluorescence (AID 1100); details: higher = more signal
# [4] = splicing luciferase reporter signal modulators, primary screen, spliceosome inhibition project, cell-based, HEK293, splice +/- reporter (AID 1101); details: luminescence, 24 h, higher = more signal, called active from +8 up or from −8 down;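 further: HEK293 cells carrying a splicing-competent luciferase reporter gene; test concentration not given here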
# [5] = biological target: Fibroblast growth factor 10 (Homo sapiens) (UniProt O15520); test: FGF10 binders on small-molecule microarrays, primary screen, biochemical, small-molecule microarray, 635 nm fluorescence (AID 1102); details: FGF10 binding, fluorescence 635 nm, higher = more signal
# [6] = test system: glycogen synthase kinase-3 (GSK3A per assay name; protocol says GSK3B); test: GSK3 binders on small-molecule microarrays, primary screen, biochemical, small-molecule microarray, 635 nm fluorescence, GSK3A (AID 1103); details: small-molecule microarray binding, fluorescence 635 nm; higher = more signal; further: the record names both GSK3A and GSK3B
# [7] = biological target: Epidermal growth factor receptor (Homo sapiens) (UniProt P00533); test: EGFR binders on small-molecule microarrays, primary screen, biochemical, small-molecule microarray, 635 nm fluorescence (AID 1104); details: EGFR binding, higher = more signal;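 further: score merges 667 nm emission intensity with spot signal to noise over triplicate slides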
# [8] = biological target: Follistatin-related protein 3 (Homo sapiens) (UniProt O95633); test: FSTL3 binders on small-molecule microarrays, primary screen, biochemical, small-molecule microarray, 635 nm fluorescence (AID 1105); details: FSTL3 binding, higher = more signal;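 further: score merges emission near 667 nm and signal to noise per printed spot across three slides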
# [9] = biological target: Dickkopf-related protein 1 (Homo sapiens) (UniProt O94907); test: DKK1 binders on small-molecule microarrays, primary screen, biochemical, small-molecule microarray, 635 nm fluorescence scan (AID 1106); details: DKK1 binding, higher = more signal;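 further: score merges emission near 667 nm with signal to noise over three replicate slides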
# [10] = test system: Inhibin beta A chain (activin A); test: INHBA (activin A) binders on microarrays, primary screen, biochemical, small-molecule microarray, 635 nm fluorescence scan (AID 1107); details: small-molecule microarray binding, higher = more signal;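 further: mouse activin A protein probed at 4.33 µg/mL on printed slides; score merges bound-protein fluorescence near 667 nm with spot signal-to-noise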
# [11] = test system: Human papillomavirus type 1a protein E7 (residues 44-93); test: HPV1a E7 fragment binders on microarrays, primary screen, biochemical, small-molecule microarray, residues 44-93, 635 nm fluorescence (AID 1108); details: small-molecule microarray binding, fluorescence 635 nm; higher = more signal;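 further: E7 fragment applied at 1 µg/mL in TBST for 1 h at 4 C; score combines spot fluorescence with its signal to noise ratio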
# [12] = modulators of HCV replicon luciferase signal, primary screen, HCV replication inhibitor project, Huh7 cells, luciferase reporter (AID 1109); details: 48 h, higher = more signal;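 further: huh7 hepatoma cells harbouring a luciferase neomycin HCV replicon reporter; luciferase luminescence as measure of HCV replicon replication; test concentration not given here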
# [13] = biological target: Left-right determination factor 2 (Homo sapiens) (UniProt O00292); test: LEFTY2 binders on small-molecule microarrays, primary screen, biochemical, small-molecule microarray, 635 nm fluorescence scan (AID 1110); details: LEFTY2 binding, higher = more signal
# [14] = biological target: Calmodulin-1 (Homo sapiens) (UniProt P0DP23); test: CALM1 binders on microarrays, EGTA buffer, profiling panel, biochemical, small-molecule microarray, Cy5-labelled CALM1 (AID 1111); details: Cy5-CALM1 binding fluorescence, higher = more signal;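 further: labelled calmodulin applied in Tris saline Tween buffer holding calcium plus EGTA and DTT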
# [15] = biological target: Calmodulin-1 (Homo sapiens) (UniProt P0DP23); test: calcium-bound CALM1 binders on microarrays, profiling panel, artefact control for SMM control-protein annotation, biochemical, small-molecule microarray, Cy5-labelled CALM1, plus calcium (AID 1112); details: Cy5-CALM1 binding fluorescence, higher = more signal;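 further: score merges spot fluorescence with signal to noise from triplicate slides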
# [16] = small-molecule microarray binders of probe aWnt5a, primary screen, biochemical, biotinylated probe, 635/667 nm fluorescence (AID 1113); details: higher = more signal;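 further: score merges 667 nm fluorescence intensity with signal-to-noise per printed feature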
# [17] = small-molecule microarray binders of probe aShh, primary screen, biochemical, biotinylated probe, 635/667 nm fluorescence (AID 1114); details: higher = more signal;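 further: probe is biotin-labelled aShh protein from a stem cell growth factor screen; measures binding of labelled protein to compounds printed on the slide; score merges feature fluorescence at 667 nm with signal-to-noise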
# [18] = small-molecule microarray binders of probe aNog, primary screen, biochemical, biotinylated probe, 635/667 nm fluorescence (AID 1115); details: higher = more signal;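 further: probe is biotinylated aNog protein used at 0.15 µg/mL for 1 h at 4 C; z-score combines 667 nm fluorescence of each spot with its signal to noise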
# [19] = biological target: Torsin-1A-interacting protein 1 (Homo sapiens) (UniProt Q5JTV8); test: LAP1 binders from COS7 cell lysate, primary screen, small-molecule microarray, 635/667 nm fluorescence (AID 1116); details: COS7-hLAP1 lysate binding, 635 nm fluorescence, higher = more signal
# [20] = biological target: Alpha-bungarotoxin (Bungarus multicinctus) (UniProt P60615); test: alpha-bungarotoxin binders on microarray, profiling panel, artefact control for SMM control protein annotation, biochemical, small-molecule microarray, Alexa647 label, 635/667 nm fluorescence (AID 1117); details: alpha-BTX-A647 binding fluorescence, higher = more signal
# Alpha-bungarotoxin (Bungarus multicinctus), sequence (P60615 whole entry, looked up): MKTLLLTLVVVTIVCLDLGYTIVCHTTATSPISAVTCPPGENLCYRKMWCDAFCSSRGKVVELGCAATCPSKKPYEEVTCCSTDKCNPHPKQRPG
# Left-right determination factor 2 (Homo sapiens), sequence (O00292 whole entry, looked up): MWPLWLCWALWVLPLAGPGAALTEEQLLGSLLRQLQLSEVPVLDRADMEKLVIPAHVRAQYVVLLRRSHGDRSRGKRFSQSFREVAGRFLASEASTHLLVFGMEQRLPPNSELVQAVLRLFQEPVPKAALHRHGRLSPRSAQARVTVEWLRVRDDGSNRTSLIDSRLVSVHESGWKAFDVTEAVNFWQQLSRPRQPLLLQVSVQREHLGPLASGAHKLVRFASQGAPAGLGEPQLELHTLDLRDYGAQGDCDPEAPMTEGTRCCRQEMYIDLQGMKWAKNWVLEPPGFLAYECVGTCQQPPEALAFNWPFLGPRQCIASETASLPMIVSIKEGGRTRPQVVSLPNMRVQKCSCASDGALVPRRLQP
# Dickkopf-related protein 1 (Homo sapiens), sequence (O94907 whole entry, looked up): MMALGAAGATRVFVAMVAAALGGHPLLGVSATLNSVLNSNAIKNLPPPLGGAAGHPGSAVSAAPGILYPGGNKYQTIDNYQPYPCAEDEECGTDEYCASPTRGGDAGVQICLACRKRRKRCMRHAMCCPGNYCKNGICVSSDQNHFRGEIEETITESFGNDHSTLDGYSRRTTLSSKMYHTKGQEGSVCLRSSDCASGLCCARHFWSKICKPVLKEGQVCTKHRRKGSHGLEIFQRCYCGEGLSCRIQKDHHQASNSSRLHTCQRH
# Follistatin-related protein 3 (Homo sapiens), sequence (O95633 whole entry, looked up): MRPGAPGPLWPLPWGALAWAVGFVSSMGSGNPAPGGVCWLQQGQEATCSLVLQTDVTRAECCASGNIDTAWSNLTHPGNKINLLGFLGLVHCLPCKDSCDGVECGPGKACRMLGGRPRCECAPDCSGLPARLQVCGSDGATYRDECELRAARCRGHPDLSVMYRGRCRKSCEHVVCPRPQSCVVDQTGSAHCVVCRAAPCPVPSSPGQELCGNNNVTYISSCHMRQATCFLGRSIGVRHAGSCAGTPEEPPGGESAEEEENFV
# Torsin-1A-interacting protein 1 (Homo sapiens), sequence (Q5JTV8 whole entry, looked up): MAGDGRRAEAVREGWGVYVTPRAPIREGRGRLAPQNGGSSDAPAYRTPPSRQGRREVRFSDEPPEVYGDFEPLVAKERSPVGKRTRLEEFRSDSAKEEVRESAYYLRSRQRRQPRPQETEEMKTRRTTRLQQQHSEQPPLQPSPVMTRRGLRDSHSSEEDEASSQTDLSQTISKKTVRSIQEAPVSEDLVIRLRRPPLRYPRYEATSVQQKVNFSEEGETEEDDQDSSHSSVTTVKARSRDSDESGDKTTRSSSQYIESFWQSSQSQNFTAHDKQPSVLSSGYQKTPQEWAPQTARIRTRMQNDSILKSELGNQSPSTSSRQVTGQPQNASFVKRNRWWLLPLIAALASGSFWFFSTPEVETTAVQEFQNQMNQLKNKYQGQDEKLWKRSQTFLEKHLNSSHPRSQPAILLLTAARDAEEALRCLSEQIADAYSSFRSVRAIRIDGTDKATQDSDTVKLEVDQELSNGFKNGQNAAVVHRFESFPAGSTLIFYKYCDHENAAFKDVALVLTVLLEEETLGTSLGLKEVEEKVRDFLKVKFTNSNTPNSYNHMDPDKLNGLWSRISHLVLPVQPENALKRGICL
# Epidermal growth factor receptor (Homo sapiens), sequence (P00533 whole entry, looked up): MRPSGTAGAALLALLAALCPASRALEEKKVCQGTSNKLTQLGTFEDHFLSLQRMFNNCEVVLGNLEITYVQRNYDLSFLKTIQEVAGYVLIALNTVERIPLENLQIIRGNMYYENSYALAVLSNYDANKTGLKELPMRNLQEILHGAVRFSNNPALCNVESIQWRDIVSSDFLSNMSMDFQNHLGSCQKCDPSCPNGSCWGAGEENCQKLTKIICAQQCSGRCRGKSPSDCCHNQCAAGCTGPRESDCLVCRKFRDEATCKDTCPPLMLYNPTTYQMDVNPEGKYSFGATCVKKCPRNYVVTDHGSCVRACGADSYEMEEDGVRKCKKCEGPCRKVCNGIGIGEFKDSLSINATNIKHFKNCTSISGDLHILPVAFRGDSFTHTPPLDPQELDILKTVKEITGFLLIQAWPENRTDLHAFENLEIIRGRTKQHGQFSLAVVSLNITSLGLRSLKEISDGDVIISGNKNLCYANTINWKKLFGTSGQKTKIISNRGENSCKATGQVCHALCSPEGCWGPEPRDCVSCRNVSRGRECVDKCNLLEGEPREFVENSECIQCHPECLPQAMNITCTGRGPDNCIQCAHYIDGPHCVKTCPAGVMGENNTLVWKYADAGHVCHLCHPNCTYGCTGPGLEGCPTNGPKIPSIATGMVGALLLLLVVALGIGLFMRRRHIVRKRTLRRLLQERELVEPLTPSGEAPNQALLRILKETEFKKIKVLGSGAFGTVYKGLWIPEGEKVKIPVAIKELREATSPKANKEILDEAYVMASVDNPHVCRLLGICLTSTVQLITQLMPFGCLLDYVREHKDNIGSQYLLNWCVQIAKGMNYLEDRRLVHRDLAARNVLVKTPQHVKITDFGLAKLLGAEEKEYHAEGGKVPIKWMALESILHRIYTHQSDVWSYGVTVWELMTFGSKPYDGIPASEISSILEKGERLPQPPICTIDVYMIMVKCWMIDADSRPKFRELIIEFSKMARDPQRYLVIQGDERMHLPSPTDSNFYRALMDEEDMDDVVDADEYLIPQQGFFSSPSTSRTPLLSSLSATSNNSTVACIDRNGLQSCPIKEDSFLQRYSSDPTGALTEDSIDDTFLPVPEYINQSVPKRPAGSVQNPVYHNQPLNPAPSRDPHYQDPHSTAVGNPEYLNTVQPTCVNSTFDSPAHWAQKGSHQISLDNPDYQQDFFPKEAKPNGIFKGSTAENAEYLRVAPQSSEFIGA
# Fibroblast growth factor 10 (Homo sapiens), sequence (O15520 whole entry, looked up): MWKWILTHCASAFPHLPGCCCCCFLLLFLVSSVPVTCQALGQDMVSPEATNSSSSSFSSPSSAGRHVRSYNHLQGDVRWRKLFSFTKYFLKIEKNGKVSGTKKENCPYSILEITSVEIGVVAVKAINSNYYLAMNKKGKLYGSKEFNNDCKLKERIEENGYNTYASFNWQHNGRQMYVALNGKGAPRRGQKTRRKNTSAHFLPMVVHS
SMILES,composite z-score [1],composite z-score [2],composite z-score [3],z-score [4],composite z-score [5],composite z-score [6],composite z-score [7],composite z-score [8],composite z-score [9],composite z-score [10],composite z-score [11],z-score [12],composite z-score [13],composite z-score [14],composite z-score [15],composite z-score [16],composite z-score [17],composite z-score [18],composite z-score [19],composite z-score [20]
C=C(COC)/C(=C/C[C@H](OC(C)=O)c1ccc(OCCO)cc1)c1cc(C(=O)OC)ccc1OC,1.38,0.0841,-0.24,-0.195 (inactive),1.48,0.416,0.148,0.924,0.468,0.72,0.697,-1.13,0.695,-0.24,-0.845,-0.0792,-0.169,0.449,2.13,0.0079
C=C(C)[C@@H]1CC=C(C(O)C2C=CC3C(=O)N(c4ccccc4)C(=O)C3N2Nc2ccccc2F)CC1 (stereo not given in full),1.15,0.671,0.972,0.869 (inactive),1.08,1.3,0.662,1.42,-0.112,0.725,1.46,-0.0769,0.341,1.41,0.797,0.0003,-0.0858,1.4,1.04,1.19
CC(C)C(=C=CC[C@H](O)c1ccc(OCCO)cc1)C[C@H](O)c1ccccn1,0.471,-0.0813,-0.233,-0.544 (inactive),0.275,0.372,-0.511,-0.11,-0.478,-0.262,1.22,-0.789,-0.0676,0.0123,-0.0896,-0.1,-0.0769,-0.132,0.859,1.6
COCCOC(=O)N1C(=O)[C@@]2(c3cc(C#CC4(O)CCCCCC4)ccc31)[C@H](c1ccc(O)cc1)N1[C@H](c3ccccc3)[C@H](c3ccccc3)OC(=O)[C@H]1[C@@H]2C(=O)NC[C@H](O)c1ccccc1,0.355,0.655,0.692,0.355 (inactive),1.12,1.29,0.783,0.936,1.08,-0.237,1.05,-1.03,0.951,0.896,0.524,-0.0339,0.14,0.0896,1.6,1.76
CCOc1cc(C(O)C2C=CC3C(=O)N(c4ccccc4)C(=O)C3N2Nc2ccc(C#N)cc2)ccc1O (stereo not given),0.146,1.3,0.643,0.751 (inactive),0.0415,-0.0102,-0.209,0.472,-0.454,0.713,0.0289,-0.131,-0.0669,1.81,0.0646,-0.261,-0.315,0.0582,0.562,1.28
C=CCC(OC(C)=O)[C@@H]1[C@@H](N(Cc2ccc(-c3cccc(C(F)(F)F)c3)o2)C(=O)c2ccc(-c3ccccc3)cc2)c2cc(OCCCO)ccc2N1C(=O)c1ccc2ccccc2n1 (stereo not given in full),-0.219,0.148,0.202,0.39 (inactive),0.129,-0.587,-0.049,0.472,-0.0126,1.28,-0.252,0.177,-0.122,-0.227,0.623,0.0437,0.112,-0.139,-0.2,-0.386
C=C(C)C1CCC(C(O)C2C=CC3C(=O)N(C)C(=O)C3N2N2CCCCC2)CC1 (stereo not given),0.925,0.145,0.67,0.929 (inactive),0.853,1.3,1.16,1.35,0.986,1.42,1.44,-0.385,0.67,0.949,0.763,0.048,0.413,0.751,0.555,1.89
[N-]=[N+]=NCc1ccccc1[C@H]1OC(c2ccc(OCCCO)cc2)=N[C@@]1(CCS(=O)(=O)c1ccccc1)C(=O)NCC(O)CO (stereo not given in full),1.54,0.658,1.18,0.542 (inactive),1.32,0.752,-0.0986,0.264,-0.0898,0.501,1.46,-0.157,-0.342,1.42,0.66,0.143,0.522,1.59,1.96,1.66
COc1ccccc1CN1C(=O)c2ccccc2[C@@]2(Cc3ccccc3N(CC(F)(F)F)C2=O)[C@@H]1c1ccc(CO)cc1,0.144,-0.435,-0.167,1.49 (inactive),0.507,0.524,0.414,0.614,0.564,1.03,0.802,-0.521,0.244,-0.504,-0.723,0.13,-0.308,1.68,-0.0328,0.118
COC(=O)c1cn(C[C@@H](Cc2ccccc2)NC(=O)N[C@H](CO)CCc2oc(C(C)=O)c(C(=O)OC)c2C(=O)OC)nn1,0.741,0.067,-0.255,0.138 (inactive),0.738,0.895,0.452,1.4,0.894,-0.293,0.303,-0.407,0.993,-0.335,-0.616,0.02,-0.283,-0.0789,0.862,0.177
COC(=O)[C@@]1(Cc2ccc(OC)cc2)[C@@H]2C(=CC(=O)[C@H]2CC(=O)C(=O)N(C)C)CN1C(=O)c1ccccc1,0.86,1.22,1.09,-2.59 (inactive),0.945,1.07,-0.208,1.03,-0.568,0.928,1.42,-2.8,-0.195,2.21,0.775,0.268,0.1,2.25,0.755,0.923

# From PubChem BioAssay
